Results from article PMC7862700, “An all-to-all approach to the identification of sequence-specific readers for epigenetic DNA modifications on cytosine”.

Tests used:
Assay in all cases: DAPPL (digital affinity profiling via proximity ligation, sequencing); 10 mM Tris-HCl pH 7.5, 50 mM NaCl, 1 mM DTT, 4% glycerol, room temperature, 30 min; GST-TFs on glutathione beads, 16-mer random dsDNA library, 0.1% formaldehyde crosslink after washing; high values mean tight binding
Settings in all cases: protein: recombinant; tags: N-terminal GST; dsDNA, one strand shown
[1] = target: T1, ERG (Homo sapiens, UniProt P11308 1-479)
T1 sequence: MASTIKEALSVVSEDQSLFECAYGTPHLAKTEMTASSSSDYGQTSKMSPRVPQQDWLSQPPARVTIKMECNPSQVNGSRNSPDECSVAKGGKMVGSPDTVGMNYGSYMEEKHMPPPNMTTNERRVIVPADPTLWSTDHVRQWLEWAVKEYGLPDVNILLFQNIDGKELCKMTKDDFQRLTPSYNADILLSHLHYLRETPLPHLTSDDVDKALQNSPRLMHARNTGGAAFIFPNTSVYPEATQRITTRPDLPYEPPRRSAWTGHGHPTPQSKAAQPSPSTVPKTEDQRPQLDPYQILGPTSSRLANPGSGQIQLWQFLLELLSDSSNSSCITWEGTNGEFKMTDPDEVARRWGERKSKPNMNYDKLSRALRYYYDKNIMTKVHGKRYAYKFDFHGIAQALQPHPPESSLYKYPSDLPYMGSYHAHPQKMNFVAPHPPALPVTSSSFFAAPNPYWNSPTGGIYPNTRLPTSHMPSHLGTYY
Outline: (§1)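 Human transcription factors fused to GST were expressed in yeast, captured on glutathione beads, given DNA barcodes and pooled with a GST-only negative control. Pools were incubated with 200 nmole of a 16-mer random double-stranded DNA library in Tris/NaCl/DTT/glycerol buffer at room temperature for 30 min. They were then washed, crosslinked with 0.1% formaldehyde, proximity-ligated (BsaI/T4 ligase, 1 h, 37 °C), PCR-amplified and sequenced on an Illumina NextSeq500. Binding signal is each 6-mer's read frequency for a factor divided by its frequency for the GST control.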

[2] = target: T2, EHF (Homo sapiens, UniProt Q9NZC4 1-300)
T2 sequence: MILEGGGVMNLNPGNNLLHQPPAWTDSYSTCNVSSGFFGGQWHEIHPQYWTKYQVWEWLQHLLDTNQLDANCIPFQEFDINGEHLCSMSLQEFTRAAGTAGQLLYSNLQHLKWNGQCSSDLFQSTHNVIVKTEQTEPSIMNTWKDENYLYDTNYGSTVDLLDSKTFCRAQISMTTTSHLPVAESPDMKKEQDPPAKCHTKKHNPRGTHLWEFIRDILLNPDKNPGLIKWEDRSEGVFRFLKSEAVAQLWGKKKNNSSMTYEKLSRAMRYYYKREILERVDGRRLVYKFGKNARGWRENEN
Outline: as §1

[3] = target: SPIB (Homo sapiens, UniProt Q01892 1-262)
Chain of SPIB (Q01892 whole entry): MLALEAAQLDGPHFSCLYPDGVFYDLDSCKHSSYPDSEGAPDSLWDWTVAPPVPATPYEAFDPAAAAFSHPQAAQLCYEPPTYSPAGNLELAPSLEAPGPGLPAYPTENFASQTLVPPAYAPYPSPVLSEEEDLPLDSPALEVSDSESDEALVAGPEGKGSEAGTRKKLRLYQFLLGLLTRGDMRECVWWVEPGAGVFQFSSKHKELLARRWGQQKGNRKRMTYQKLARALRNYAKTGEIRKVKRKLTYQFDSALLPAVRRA
Outline: as §1

[4] = target: ETV5 (Homo sapiens, UniProt P41161 1-510)
Chain of ETV5 (P41161 whole entry): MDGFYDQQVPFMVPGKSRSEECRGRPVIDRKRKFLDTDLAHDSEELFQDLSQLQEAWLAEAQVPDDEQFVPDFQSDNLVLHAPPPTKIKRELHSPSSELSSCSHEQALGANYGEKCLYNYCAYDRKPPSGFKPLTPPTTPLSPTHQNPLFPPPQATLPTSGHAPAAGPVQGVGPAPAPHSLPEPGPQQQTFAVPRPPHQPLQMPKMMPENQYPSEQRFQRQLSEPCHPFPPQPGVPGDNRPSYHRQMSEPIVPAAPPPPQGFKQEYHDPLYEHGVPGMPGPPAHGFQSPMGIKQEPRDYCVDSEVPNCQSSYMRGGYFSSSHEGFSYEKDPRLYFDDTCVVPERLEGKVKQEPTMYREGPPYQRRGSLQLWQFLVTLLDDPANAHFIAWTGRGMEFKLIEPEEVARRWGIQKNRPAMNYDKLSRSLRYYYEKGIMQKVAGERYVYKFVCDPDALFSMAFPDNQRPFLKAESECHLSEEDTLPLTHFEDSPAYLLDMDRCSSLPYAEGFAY
Outline: as §1

[5] = target: ELF4 (Homo sapiens, UniProt Q99607 1-663)
Chain of ELF4 (Q99607 whole entry): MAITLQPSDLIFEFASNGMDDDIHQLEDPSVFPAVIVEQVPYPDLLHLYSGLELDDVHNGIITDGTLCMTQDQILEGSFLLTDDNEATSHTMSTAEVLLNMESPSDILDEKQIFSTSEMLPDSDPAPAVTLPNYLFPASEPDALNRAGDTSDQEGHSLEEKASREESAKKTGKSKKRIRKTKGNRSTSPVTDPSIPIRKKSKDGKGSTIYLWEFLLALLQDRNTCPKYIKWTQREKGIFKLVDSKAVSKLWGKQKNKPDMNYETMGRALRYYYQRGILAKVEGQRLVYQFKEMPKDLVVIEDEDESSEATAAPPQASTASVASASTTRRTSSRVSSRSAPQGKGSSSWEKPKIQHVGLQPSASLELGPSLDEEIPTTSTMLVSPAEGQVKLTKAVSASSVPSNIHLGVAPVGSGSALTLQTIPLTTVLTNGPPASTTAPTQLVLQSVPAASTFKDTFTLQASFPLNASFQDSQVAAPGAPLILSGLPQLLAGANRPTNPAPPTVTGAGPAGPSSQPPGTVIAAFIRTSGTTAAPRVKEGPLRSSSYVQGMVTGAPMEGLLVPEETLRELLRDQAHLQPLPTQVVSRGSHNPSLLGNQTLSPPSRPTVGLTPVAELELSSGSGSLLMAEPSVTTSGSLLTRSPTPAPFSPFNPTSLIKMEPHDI
Outline: as §1

[6] = target: T3, ETV2 (Homo sapiens, UniProt O00321 1-342)
T3 sequence: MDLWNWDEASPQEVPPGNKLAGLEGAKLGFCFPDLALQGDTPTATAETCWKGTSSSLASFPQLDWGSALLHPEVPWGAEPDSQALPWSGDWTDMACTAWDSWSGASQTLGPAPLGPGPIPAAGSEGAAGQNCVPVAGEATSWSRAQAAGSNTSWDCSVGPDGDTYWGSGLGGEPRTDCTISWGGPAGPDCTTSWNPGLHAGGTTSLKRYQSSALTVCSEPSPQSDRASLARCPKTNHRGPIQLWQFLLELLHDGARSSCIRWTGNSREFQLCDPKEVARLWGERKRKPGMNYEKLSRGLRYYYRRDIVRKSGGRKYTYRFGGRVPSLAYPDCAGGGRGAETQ
Outline: as §1

[7] = target: T4, ELF3 (Homo sapiens, UniProt P78545 1-371)
T4 sequence: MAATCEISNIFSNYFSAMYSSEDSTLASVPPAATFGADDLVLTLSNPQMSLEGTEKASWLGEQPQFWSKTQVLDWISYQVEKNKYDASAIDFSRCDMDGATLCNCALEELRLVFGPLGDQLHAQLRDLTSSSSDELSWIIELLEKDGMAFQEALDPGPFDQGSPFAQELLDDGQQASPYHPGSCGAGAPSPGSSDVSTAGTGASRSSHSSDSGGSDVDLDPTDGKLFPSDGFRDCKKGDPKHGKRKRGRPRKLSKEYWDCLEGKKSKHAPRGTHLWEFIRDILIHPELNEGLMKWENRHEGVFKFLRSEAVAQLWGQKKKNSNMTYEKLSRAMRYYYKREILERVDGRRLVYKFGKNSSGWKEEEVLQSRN
Outline: as §1

[8] = target: T5, ERF (Homo sapiens, UniProt P50548 1-548)
T5 sequence: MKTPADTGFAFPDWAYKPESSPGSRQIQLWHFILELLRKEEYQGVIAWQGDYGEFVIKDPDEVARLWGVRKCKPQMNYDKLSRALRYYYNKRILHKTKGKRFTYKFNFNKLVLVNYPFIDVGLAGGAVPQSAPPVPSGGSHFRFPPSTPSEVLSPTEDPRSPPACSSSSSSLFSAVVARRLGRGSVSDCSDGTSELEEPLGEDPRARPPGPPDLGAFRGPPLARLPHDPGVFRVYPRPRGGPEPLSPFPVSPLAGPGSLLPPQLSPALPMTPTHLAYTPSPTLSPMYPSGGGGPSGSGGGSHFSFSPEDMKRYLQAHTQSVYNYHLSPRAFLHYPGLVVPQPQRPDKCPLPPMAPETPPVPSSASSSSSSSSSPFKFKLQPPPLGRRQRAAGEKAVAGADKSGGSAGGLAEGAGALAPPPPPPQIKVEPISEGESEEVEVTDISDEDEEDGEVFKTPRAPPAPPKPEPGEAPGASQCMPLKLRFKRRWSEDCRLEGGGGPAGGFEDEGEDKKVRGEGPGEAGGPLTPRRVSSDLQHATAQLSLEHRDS
Outline: as §1

[9] = target: T6, ETV3L (Homo sapiens, UniProt Q6ZN32 1-361)
T6 sequence: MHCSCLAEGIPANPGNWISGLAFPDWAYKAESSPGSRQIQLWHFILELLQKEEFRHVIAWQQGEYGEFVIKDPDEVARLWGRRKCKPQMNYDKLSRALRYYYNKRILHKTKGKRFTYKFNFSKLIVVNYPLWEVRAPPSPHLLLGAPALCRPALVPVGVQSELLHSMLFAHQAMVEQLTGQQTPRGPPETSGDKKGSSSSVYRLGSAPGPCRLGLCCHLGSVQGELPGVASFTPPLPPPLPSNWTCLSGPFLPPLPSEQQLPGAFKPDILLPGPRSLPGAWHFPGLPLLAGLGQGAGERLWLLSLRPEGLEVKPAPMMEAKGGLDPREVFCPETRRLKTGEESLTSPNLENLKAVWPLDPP
Outline: as §1

[10] = target: T7, ETS2 (Homo sapiens, UniProt P15036 1-469)
T7 sequence: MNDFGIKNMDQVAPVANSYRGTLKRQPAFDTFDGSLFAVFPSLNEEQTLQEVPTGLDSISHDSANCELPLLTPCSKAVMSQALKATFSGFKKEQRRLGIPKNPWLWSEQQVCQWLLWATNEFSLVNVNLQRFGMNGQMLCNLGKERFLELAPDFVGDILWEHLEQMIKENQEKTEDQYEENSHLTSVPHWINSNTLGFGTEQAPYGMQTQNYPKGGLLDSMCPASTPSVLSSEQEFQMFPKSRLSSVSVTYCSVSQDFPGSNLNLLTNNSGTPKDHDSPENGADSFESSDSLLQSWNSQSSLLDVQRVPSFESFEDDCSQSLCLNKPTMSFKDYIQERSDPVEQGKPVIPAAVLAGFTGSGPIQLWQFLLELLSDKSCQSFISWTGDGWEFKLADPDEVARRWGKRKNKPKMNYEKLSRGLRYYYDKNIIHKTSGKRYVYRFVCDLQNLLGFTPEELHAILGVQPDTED
Outline: as §1

[11] = target: T8, SPDEF (Homo sapiens, UniProt O95238 1-335)
T8 sequence: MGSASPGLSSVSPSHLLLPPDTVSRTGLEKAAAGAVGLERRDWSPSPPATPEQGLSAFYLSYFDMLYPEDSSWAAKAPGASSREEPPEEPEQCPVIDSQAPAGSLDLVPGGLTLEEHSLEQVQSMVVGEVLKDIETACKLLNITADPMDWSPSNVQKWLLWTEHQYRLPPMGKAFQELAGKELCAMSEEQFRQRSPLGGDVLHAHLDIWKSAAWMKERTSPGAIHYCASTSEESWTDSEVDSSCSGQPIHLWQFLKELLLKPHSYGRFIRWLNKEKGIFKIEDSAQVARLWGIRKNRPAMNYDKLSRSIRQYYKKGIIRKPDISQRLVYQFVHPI
Outline: as §1

[12] = target: ETV6 (Homo sapiens, UniProt P41212 1-452)
Chain of ETV6 (P41212 whole entry): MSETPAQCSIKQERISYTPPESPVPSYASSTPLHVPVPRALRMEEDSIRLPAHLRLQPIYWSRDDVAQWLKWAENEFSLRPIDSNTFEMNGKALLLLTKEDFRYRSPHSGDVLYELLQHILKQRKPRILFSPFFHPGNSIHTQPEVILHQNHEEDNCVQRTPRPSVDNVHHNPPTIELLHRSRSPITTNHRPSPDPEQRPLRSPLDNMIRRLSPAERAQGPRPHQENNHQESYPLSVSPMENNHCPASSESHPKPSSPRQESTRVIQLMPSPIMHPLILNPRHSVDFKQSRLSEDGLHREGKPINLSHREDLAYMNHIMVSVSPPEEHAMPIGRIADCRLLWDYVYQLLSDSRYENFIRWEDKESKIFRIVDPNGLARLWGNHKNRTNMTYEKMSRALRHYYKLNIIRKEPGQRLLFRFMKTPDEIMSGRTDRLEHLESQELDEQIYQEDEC
Outline: as §1

[13] = target: T9, GABPA (Homo sapiens, UniProt Q06546 1-454)
T9 sequence: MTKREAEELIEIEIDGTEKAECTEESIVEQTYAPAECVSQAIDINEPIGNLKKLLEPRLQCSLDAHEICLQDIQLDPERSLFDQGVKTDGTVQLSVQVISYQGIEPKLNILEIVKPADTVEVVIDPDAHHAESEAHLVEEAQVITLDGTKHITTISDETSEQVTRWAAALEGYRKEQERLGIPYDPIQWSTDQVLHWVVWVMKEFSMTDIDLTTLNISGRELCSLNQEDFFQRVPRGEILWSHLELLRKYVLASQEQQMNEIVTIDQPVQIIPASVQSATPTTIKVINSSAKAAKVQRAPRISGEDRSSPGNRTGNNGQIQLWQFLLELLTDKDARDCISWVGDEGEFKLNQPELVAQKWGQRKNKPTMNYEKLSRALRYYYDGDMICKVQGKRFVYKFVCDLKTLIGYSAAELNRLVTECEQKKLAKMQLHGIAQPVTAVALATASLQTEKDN
Outline: as §1

[14] = target: ELF1 (Homo sapiens, UniProt P32519 1-619)
Chain of ELF1 (P32519 whole entry): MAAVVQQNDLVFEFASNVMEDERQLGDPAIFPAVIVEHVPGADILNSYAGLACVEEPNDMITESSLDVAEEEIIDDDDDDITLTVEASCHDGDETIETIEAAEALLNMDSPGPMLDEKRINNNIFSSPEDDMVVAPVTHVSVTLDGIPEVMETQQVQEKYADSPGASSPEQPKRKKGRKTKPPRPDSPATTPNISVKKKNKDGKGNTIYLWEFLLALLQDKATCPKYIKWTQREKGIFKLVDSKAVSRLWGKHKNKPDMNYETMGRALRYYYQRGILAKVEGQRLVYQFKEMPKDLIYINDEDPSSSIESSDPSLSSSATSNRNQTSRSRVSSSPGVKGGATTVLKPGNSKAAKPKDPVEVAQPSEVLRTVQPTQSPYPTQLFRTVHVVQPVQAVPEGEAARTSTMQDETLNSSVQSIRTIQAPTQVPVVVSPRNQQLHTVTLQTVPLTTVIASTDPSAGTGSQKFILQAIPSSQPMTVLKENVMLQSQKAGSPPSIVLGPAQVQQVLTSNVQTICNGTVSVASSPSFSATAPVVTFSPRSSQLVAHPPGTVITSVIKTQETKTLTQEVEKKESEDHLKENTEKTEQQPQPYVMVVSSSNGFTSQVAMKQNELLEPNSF
Outline: as §1

[15] = target: T10, ELK4 (Homo sapiens, UniProt P28324-2 1-405)
T10 sequence: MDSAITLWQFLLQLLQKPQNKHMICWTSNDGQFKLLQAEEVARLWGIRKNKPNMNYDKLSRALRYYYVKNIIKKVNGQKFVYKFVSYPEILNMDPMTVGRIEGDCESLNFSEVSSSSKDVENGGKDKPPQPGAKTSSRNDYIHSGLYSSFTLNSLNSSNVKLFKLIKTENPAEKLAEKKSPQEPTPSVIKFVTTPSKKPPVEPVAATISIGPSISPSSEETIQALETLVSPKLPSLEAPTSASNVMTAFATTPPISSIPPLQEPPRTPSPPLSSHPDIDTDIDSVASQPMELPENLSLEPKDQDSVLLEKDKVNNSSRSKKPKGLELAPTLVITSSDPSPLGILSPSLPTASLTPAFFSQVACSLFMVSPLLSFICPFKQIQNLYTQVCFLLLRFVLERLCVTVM
Outline: as §1

[16] = target: ETV1 (Homo sapiens, UniProt P50549 1-477)
Chain of ETV1 (P50549 whole entry): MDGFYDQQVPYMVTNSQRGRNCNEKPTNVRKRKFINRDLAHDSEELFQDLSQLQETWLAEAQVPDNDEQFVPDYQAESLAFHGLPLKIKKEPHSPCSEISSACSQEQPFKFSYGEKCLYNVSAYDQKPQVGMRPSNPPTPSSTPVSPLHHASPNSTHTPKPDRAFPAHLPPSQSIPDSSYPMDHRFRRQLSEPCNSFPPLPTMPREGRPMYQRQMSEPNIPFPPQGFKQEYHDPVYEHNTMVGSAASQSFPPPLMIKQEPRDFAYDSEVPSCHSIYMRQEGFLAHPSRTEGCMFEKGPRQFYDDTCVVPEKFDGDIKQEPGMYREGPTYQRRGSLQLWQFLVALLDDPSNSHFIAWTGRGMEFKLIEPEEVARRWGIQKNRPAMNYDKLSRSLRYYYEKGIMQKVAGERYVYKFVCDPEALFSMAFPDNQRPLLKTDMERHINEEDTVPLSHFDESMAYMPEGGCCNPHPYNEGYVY
Outline: as §1

[17] = target: T11, ETV3 (Homo sapiens, UniProt P41162-2 1-143)
T11 sequence: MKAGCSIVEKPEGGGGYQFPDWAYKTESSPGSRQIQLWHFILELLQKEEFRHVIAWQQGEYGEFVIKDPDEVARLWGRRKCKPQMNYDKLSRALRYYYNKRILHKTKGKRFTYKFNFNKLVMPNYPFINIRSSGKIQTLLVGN
Outline: as §1

Row | Sequence | binding signal [1] | binding signal [2] | binding signal [3] | binding signal [4] | binding signal [5] | binding signal [6] | binding signal [7] | binding signal [8] | binding signal [9] | binding signal [10] | binding signal [11] | binding signal [12] | binding signal [13] | binding signal [14] | binding signal [15] | binding signal [16] | binding signal [17]
1 | TAGGAT | 1.07 fold enrichment (6-mer frequency, TF over GST control) | 1.06 fold enrichment (6-mer frequency, TF over GST control) | 1.03 fold enrichment (6-mer frequency, TF over GST control) | 1.03 fold enrichment (6-mer frequency, TF over GST control) | 1 fold enrichment (6-mer frequency, TF over GST control) | 1.03 fold enrichment (6-mer frequency, TF over GST control) | 1.03 fold enrichment (6-mer frequency, TF over GST control) | 1.02 fold enrichment (6-mer frequency, TF over GST control) | 1.06 fold enrichment (6-mer frequency, TF over GST control) | 1.03 fold enrichment (6-mer frequency, TF over GST control) | 1.22 fold enrichment (6-mer frequency, TF over GST control) | 1.06 fold enrichment (6-mer frequency, TF over GST control) |  |  |  |  | 
2 | TGAAAT | 1.02 fold enrichment (6-mer frequency, TF over GST control) | 1.01 fold enrichment (6-mer frequency, TF over GST control) | 1.01 fold enrichment (6-mer frequency, TF over GST control) | 1.07 fold enrichment (6-mer frequency, TF over GST control) |  | 1.04 fold enrichment (6-mer frequency, TF over GST control) | 1.09 fold enrichment (6-mer frequency, TF over GST control) | 1.01 fold enrichment (6-mer frequency, TF over GST control) | 1.04 fold enrichment (6-mer frequency, TF over GST control) |  |  |  | 1.03 fold enrichment (6-mer frequency, TF over GST control) | 1 fold enrichment (6-mer frequency, TF over GST control) | 1.04 fold enrichment (6-mer frequency, TF over GST control) | 1.08 fold enrichment (6-mer frequency, TF over GST control) | 1.03 fold enrichment (6-mer frequency, TF over GST control)
